Assay outcomes deposited in PubChem BioAssay by Buhrlage Lab, Dana-Farber Cancer Institute and Novartis Institutes for BioMedical Research (Cambridge, Mass).
USP28 block: inhibitors of human USP28 deubiquitinase; Ubiquitin carboxyl-terminal hydrolase 28 (Homo sapiens), Q96RU2; purified USP28, Ub-rhodamine cleavage fluorescence, 30 min; inhibition, % at 25 µM; 47,000 tested, 3% active
USP17 inh: inhibitors of human USP17 deubiquitinase. purified USP17, Ub-rhodamine cleavage fluorescence, 3 h. AID 1645855, 2021. inhibition, % at 50 µM. 47,000 tested, 6.5% active
USP30 block: inhibitors of human USP30 deubiquitinase; Ubiquitin carboxyl-terminal hydrolase 30 (Homo sapiens), Q70CQ3; purified USP30, Ub-rhodamine cleavage fluorescence; inhibition, % at 25 µM; 47,000 tested, 5.3% active; AID 1645860, 2021
Of the large screens only hits and unclear results are named; the others gave an inactive call. This is a sample that favours compounds with a hit; in the whole collection about 11% have one here. Rule as the data show it: active = inhibition above about 30%; inactive = the rest.

COc1ccc(C(=O)NCCn2ccc3ccccc32)cc1	none
C=C[C@]1(C)C=C2C(=O)[C@]3(O)OC(=O)[C@@]4(CCCC(C)(C)[C@H]34)[C@@]2(O)CC1	USP17 inh 69
CCN1C(=O)CCc2cc(NS(=O)(=O)c3ccccc3C(F)(F)F)ccc21	none
COc1ccc(-c2cc(-c3ccccc3)nc(SCC(N)=O)c2C#N)cc1OC	USP17 inh 75
O=C(Nc1ccc(Cn2cncn2)cc1)c1ccc2c(c1)OCO2	USP28 block 45
COc1ccc(N=c2oc3ccccc3cc2C(=O)Nc2ccncc2)cc1OC	none
N#Cc1ccccc1OCc1csc(-c2ccccc2)n1	USP28 block 66
CNc1cnc(CC2CCCN(C(=O)c3cncs3)CC2)cn1 (centres undefined)	none
COc1ccc(CC(=O)Nc2cc(=O)[nH]c3nc(-c4ccco4)nn23)cc1	USP17 inh 34
COc1cccc(OCCCn2c(CN(C)C(=O)c3ccco3)nc3ccccc32)c1	none
COc1ccc(-c2cnn3c2NC(=O)CC3C(=O)Nc2ccc3c(c2)OCO3)cc1 (centres undefined)	none
COc1ccc(-c2cc3nc(NCCc4ccc(S(N)(=O)=O)cc4)ccn3n2)cc1	USP17 inh 41
CCOC(=O)c1c(C)nc2c(c1-c1ccccc1)C(=O)CC(C)(C)C2	none
CC1C(=O)N2CCCc3cc(NC(=O)c4ccc(F)cc4)cc1c32 (centres undefined)	none
Cc1ccc(C(=O)N2CCCC2c2nccnc2Nc2cccc(C)n2)cn1 (centres undefined)	none
COc1ccc(-c2cn3c(-c4ccccc4)c(-c4ccccc4)nc3n2CCc2ccccc2)cc1	none
COc1ccc(NC(=O)c2ccnc(Nc3cccc(OC)c3)c2)cc1	USP17 inh 32.1
CCOC(=O)c1cc2c(ccn2C)n1Cc1cccc2ccccc12	USP17 inh 54
COc1ccc(NC(=O)c2nnn(-c3ccccc3)c2C)cc1Cl	none
CC(=O)c1cccc(NC(=O)C(C)OC(=O)c2cc3ccccc3[nH]2)c1 (centres undefined)	USP28 block 35.9, USP17 inh 59.9, USP30 block 44.5
Cc1sc(NCc2ccccc2)nc1-c1ccccc1	USP28 block 40
CC(OC(=O)c1c2c(nc3ccccc13)CCCCC2)C(=O)Nc1ccc2ccccc2c1 (centres undefined)	USP28 block 44, USP17 inh 63
Cc1cccc(S(=O)(=O)N2C[C@H]3NC(=O)c4ccccc4C(=O)[C@@]3(C)C2)c1	none
O=C(NC(c1ccccc1)c1cccnc1)c1ccccc1F (centres undefined)	none
Cc1nn(-c2ccccc2)c2[nH]c(=O)c(CNCc3ccccc3Cl)cc12	none
O=C(Nc1ccnn1C1CCCC1)c1cccnc1Sc1ccccc1	none
COc1ccc(S(=O)(=O)NCCC(=O)N2CCCC(c3nnc4ccccn34)C2)cc1 (centres undefined)	none
COc1ccc(-n2nnc(C(=O)Nc3ccccc3)c2N)cc1	USP17 inh 51
O=C(c1ccccc1)N1CC[C@H](c2nnc(-c3ccncc3)o2)C1	none
CC(=O)c1ccc(NC(=O)C2CCN(c3cncnc3N3CCCC3)CC2)cc1	USP28 block 88.6
CCc1cc(C2CCCN2C(=O)Nc2ccccc2Cl)on1 (centres undefined)	none
O=C(OC1CCCCC1=O)c1c2c(nc3ccccc13)CCCCC2 (centres undefined)	none
COc1ccc(-c2ncc3c(=O)n(Cc4ccccn4)c(=O)n(C)c3n2)cc1	none
O=C(Nc1ccc2c(c1)OCCCO2)c1cc(S(=O)(=O)N2CCCCC2)ccc1N1CCCC1	USP17 inh 68.3, USP30 block 78.4
CC1CCCN(S(=O)(=O)c2ccc(-n3cnc(C(=O)NC4CC4)c3)nc2)C1 (centres undefined)	USP17 inh 44.8, USP30 block 32.0
Cc1cc(C)n2cc(-c3sccc3Cl)c(C#N)c2n1	USP17 inh 33
CC(C)C(=O)N1CCC2(CC1)NC(=O)c1ccccc12	none
COc1cc2c(c(OC)c1OC)-c1ccc(N3CCN(c4cccc(Cl)c4)CC3)c(=O)cc1[C@@H](NC(C)=O)CC2	none
COc1ccc([C@H]2C[C@@H](O)[C@@H](O)[C@@H]2NC(=O)c2cc(C)on2)cc1	USP30 block 35
Cc1cccc(CSc2cn(CCNC(=O)c3c(F)cccc3F)c3ccccc23)c1	none
COc1cccc(-n2nnc(C(=O)Nc3ccc(Oc4ccccc4)cc3)c2C)c1	none
O=c1[nH]c(=O)n(Cc2ccccc2)c2c1CN(Cc1ccccc1)CN2	none
COc1cc(C(=O)COC(=O)C2(c3cccc(F)c3)CCCC2)cc(OC)c1OC	none
O=C(Cn1cnc2c(c1=O)CCN(Cc1ccccc1)C2)Nc1ccccc1Cl	none
Cc1sc(NC(=O)C2(c3ccc(Cl)cc3)CCC2)nc1-c1ccc2c(c1)CCN2C(=O)C1CCCCC1	USP30 block 31
O=C(COc1ccccc1)N1CCc2[nH]nc(-c3ccc(Cl)cc3)c2C1	none
Cc1cc(C)n(-c2ncnc3c2cnn3-c2ccc(F)c(F)c2)n1	none
Cc1ccc(C(C(=O)NCc2ccc3c(c2)OCO3)N(C(=O)c2ccc3c(c2)OCCO3)c2cc(C)cc(C)c2)cc1 (centres undefined)	none
COc1cccc(NC(=O)c2cncc(NS(=O)(=O)c3ccccc3)c2)c1	none
N#Cc1ccc(-n2cc(-c3cnc4ccccc4n3)cn2)cc1	none
CC1(C(=O)N2CCN(c3ncccn3)CC2)Cc2ccccc2C(=O)O1 (centres undefined)	none
COc1ccc(C2CCCN2C(=O)c2cccc(NC(C)=O)c2)cc1OC (centres undefined)	none
N#Cc1ccc(NC(=O)C2CC(=O)N(Cc3ccccc3)C2)cc1 (centres undefined)	none
Cc1c(CC(=O)NCC(C)C)c(=O)oc2cc3c(cc12)CCC1(CCCCC1)O3	USP17 inh 36
CCOc1ccc(NC(=O)CSCC(=O)Nc2cccc(C)c2)cc1	none
O=C(NC1CCN(Cc2ccccc2)CC1)c1[nH]nc2c1COc1ccccc1-2	USP28 block 67
CCOC(=O)c1cc2c(ccn2C)n1Cc1ccccc1C#N	none
COc1ccc(CCN(C)C(=O)COc2ncnc3ccccc23)cc1OC	USP30 block 32 (no result: USP17 inh)
Cc1cc(OCC(=O)Nc2cccc(C#N)c2)nc(N2CCCCC2)n1	none
CCOC(=O)c1c(C)oc2nc(CSc3ccccc3)[nH]c(=O)c12	USP28 block 61
O=C(NC1CC1)c1cn(-c2ccc(Cl)cc2)nn1	none (no result: USP17 inh)
O=C(N[C@@H]1C[C@@H](Oc2cccc(F)c2)[C@H](O)[C@H]1N1CCC(O)CC1)c1cccnc1	none
